The list is not random: actives were taken first. Their share in the collection is about 5.2%.
IDH1 R132H inh: qHTS for Inhibitors of mutant isocitrate dehydrogenase 1 (IDH1): qHTS | Isocitrate dehydrogenase [NADP] cytoplasmic (Homo sapiens), O75874 | IDH1-R132H enzyme, NADPH consumption, diaphorase/resazurin fluorescence | Potency, µM (top dose mostly 76.6 µM), hits mostly inhibitors | 390,000 compounds, 0.093% hits | AID 602179, 2012; also: nearly all actives have a fitted effect of over 65% in size
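IDH1-R132H (0.5 ug/mL) preincubated 30 min with compound, then NADPH (0.016 mM) and alpha-KG (2 mM) added; 80 min at RT, pH 7.5. Remaining NADPH coupled via diaphorase/resazurin to fluorescence (540/590 nm); concentration-response curves normalized to no-enzyme control.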
PLK1 PBD block: qHTS for Inhibitors of PLK1-PDB (polo-like kinase 1 - polo-box domain): Primary Screen | AID 720504, 2013 | Potency, µM, actives largely listed as inhibitors | 360,000 compounds, 2.8% hits | Serine/threonine-protein kinase PLK1 (Homo sapiens), P53350 | Plk1 PBD binding of FITC phosphopeptide, fluorescence polarization; also: series mostly up to about 57 µM; nearly all actives have a fitted effect of over 65% in size
Target sequence (P53350 whole entry, looked up, the tested form may be a part): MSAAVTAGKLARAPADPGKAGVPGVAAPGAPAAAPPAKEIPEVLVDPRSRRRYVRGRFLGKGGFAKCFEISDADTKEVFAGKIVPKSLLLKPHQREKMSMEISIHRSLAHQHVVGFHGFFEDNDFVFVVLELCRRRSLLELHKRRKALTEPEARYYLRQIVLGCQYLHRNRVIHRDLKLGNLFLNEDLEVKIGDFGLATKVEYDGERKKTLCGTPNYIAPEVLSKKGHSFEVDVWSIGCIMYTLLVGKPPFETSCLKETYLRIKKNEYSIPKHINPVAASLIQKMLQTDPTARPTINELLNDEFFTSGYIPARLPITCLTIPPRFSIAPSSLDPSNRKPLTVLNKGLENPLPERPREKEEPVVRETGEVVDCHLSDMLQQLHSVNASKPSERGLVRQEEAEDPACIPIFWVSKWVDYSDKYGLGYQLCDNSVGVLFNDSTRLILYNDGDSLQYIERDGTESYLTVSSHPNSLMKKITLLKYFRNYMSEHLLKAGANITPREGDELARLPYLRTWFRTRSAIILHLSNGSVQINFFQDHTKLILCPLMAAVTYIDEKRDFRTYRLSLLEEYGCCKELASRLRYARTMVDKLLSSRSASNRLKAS
VDR inh: Inhibitors of the vitamin D receptor (VDR): qHTS; Vitamin D3 receptor (Homo sapiens), P11473; VDR-SRC2-3 peptide fluorescence polarization, 2 h; Potency, µM, most hits filed as inhibitors; 400,000 compounds, 0.93% hits; AID 504847, 2011
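Reagent solutions, kept cold and dark, are dispensed first; compounds are then pinned in at 23 nl, plates briefly spun, and incubated 2 h at ambient temperature. Inhibition of VDR–SRC2-3 peptide binding is read by fluorescence polarization.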
TrxR1 substrate: qHTS Assay for Substrates of Mammalian Selenoprotein Thioredoxin Reductase 1 (TrxR1): qHTS; Thioredoxin reductase 1, cytoplasmic (Rattus norvegicus), O89049; purified TrxR1 substrate turnover, NADPH consumption readout; Potency, µM (doses to about 114 µM); 390,000 compounds, 0.01% hits; AID 588456, 2011; also: nearly all actives have a fitted effect of over 50% in size
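Rat TrxR1, dispensed at 90 nM, was prereduced with 400 uM NADPH (final) for 5 min at ~22 deg C, then incubated with compound 15 min before 400 uM selenite. A first-read NADPH fluorescence drop versus no-compound background flagged substrates.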
TrxR1 inh: qHTS Assay for Inhibitors of Mammalian Selenoprotein Thioredoxin Reductase 1 (TrxR1): qHTS. Thioredoxin reductase 1, cytoplasmic (Rattus norvegicus), O89049. recombinant rTrxR1, NADPH fluorescence consumption, selenite substrate. Potency, µM (top dose mostly 114 µM), most hits filed as inhibitors. 390,000 compounds, 1% hits. AID 588453, 2011; also: nearly all actives have a fitted effect of over 65% in size
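Rat TrxR1 (90 nM in the dispensed reagent) was pre-reduced with 400 uM NADPH for 5 min at room temperature, then incubated with compound for 15 min. After 400 uM selenite was added, NADPH fluorescence (Ex 340/Em 450 nm) was followed for 8 min.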
Sfp PPTase inh: qHTS Assay for Inhibitors of Bacillus subtilis Sfp phosphopantetheinyl transferase (PPTase); AID 1490, 2009; Potency, µM, usual class: inhibitors; Biochemical Sfp PPTase activity, qHTS; 4'-phosphopantetheinyl transferase ffp (Bacillus subtilis), Q9F4F7; 310,000 compounds, 3.5% hits;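 also: the enzyme is Sfp with the accession as filed and its product quenches rhodamine fluorescence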
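Fluorescence-quenching assay: 15 nM Sfp-PPTase preincubated 15 min at room temperature with compound, then 5 uM rhodamine-CoA and 12.5 uM BHQ-2-labelled YbbR peptide added. Fluorescence (ex 525/em 598 nm) read at start and after 30 min; difference gives rate.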
A number is an active result; 0 = inactive; ? = inconclusive; - = no result shown; [ ] = dose if it differs, or a comment. Calls follow the shape of the dose curve; as a rule, active = well fitted curve in the direction sought with a large enough effect; inconclusive = small, poorly fitted or top-dose-only effect, or another doubt; inactive = no such curve, though single readings can be large; an effect the other way counts as inactive or inconclusive.

SMILES | IDH1 R132H inh | PLK1 PBD block | VDR inh | TrxR1 substrate | TrxR1 inh | Sfp PPTase inh
CCOC(=O)C1CCCN(S(=O)(=O)c2ccc3[nH]c(=O)ccc3c2)C1 (configuration not stated) | 0 | - | 0 | 0 | 0 | -
CC(=O)c1ccc(N2CCN(C(=O)c3cc4cc5cc(C)ccc5nc4s3)CC2)cc1 | 0 | - | 0 | 0 | 0 | -
Cc1ccc(-c2noc(CC(=O)c3ccc([N+](=O)[O-])cc3)n2)cc1 | 0 | 0 | 0 | 0 | 0 | -
CCOc1ccc(-c2csc(NNC3=NCCCCC3)n2)cc1 | ? | 19µM | ? | 0 | 0 | 10µM
CC12CCC(c3c1nc1ccccc1[n+]3[O-])C2(C)C (configuration not stated) | 0 | 18.9µM | 70.8µM | 0 | 0 | 0
COc1ccc(N(CC(=O)Nc2ccc3c(c2)OCO3)S(=O)(=O)c2ccc(F)cc2)cc1 | 0 | 0 | 0 | 0 | 0 | 0
Cc1c(Cl)ccc2c(C(=O)O)cc(-c3ccccc3)nc12 | 0 | 24µM | 0 | 0 | 0 | 0
O=c1cc(CN(Cc2ccccc2)Cc2ccccc2)c2ccccc2o1 | - | 0 | - | - | - | -
O=C(O)c1cccc([N+](=O)[O-])c1C(=O)Nc1cccc2ccccc12 | 0 | 0 | 0 | 0 | 0 | 0
COc1ccccc1N1CCN(S(=O)(=O)c2ccc(-c3cc(C(F)(F)F)on3)s2)CC1 | 0 | - | 0 | 0 | 0 | -
CC(=O)ON(C(C)=O)c1ccc(/C=C2/C=Cc3ccccc32)cc1 | - | - | - | 0 | ? | -
Cc1ccccc1Cn1cnc2c(nnn2Cc2ccc(F)cc2)c1=O | 0 | 0 | 89µM | 0 | 0 | 0
CC(=O)N(C1=C(N)C(=O)c2ccccc2C1=O)C(C)C | 0 | 0 | 0 | 0 | 79.4µM | ?
COc1ccc(NC(=O)CC2C(=O)N(c3ccc(OC)cc3)C(=O)N2CCC2=CCCCC2)cc1 (configuration not stated) | 0 | - | 0 | 0 | 0 | -
CN=C(c1ccco1)n1c(=S)nc(-c2ccco2)n(C)c1=S | 0 | 18.9µM | ? | 0 | ? | 17.8µM
CCOC(=O)c1cc2c(=O)c3cc(C)ccc3oc2nc1C | 0 | 5.3µM | ? | 0 | 0 | 0
COc1ccc2c(c1)Cc1sc(NC(=O)c3cccc(Br)c3)nc1-2 | 0 | - | 0 | 0 | 0 | -
COc1ccc2c(c1)Cc1sc(NC(=O)c3ccccc3C)nc1-2 | - | - | 25µM | 0 | ? | -
O=C(c1ccc(NC(=S)NCc2ccco2)cc1)N1CCOCC1 | 0 | 0 | 0 | ? | ? | 0
O=c1[nH]c(=S)[nH]c2scc(-c3ccc(Br)cc3)c12 | 0 | 27µM | 0 | 0 | 0 | -
Cc1cccc(-n2c(C)c(-c3ccccc3)[nH]c2=S)c1 | 0 | 0 | ? | 0 | 0 | 3.5µM
S=c1[nH]nc(-c2cccnc2)n1-c1ccccc1 | 0 | 0 | 0 | 0 | 0 | 79µM
CCOC(=O)c1cc(OC(=O)c2cccs2)n(-c2ccccc2)n1 | 0 | ? | 0 | 0 | 22.4µM | 0
CC(=O)c1ccc2c3c(cc(C)c2c1)CCCC3 | 0 | 0 | 0 | 0 | 0 | -
CCOCc1nnc(NC(=O)c2ccc(OC)cc2)s1 | 0 | 0 | 0 | 0 | 0 | 0
SMILES | IDH1 R132H inh | PLK1 PBD block | VDR inh | TrxR1 substrate | TrxR1 inh | Sfp PPTase inh
CCc1nnc(NC(=O)CSc2nnc(CSc3nc(C)cc(C)n3)o2)s1 | 0 | 0 | 0 | 0 | 0 | 50.1µM
COc1cccc([C@@H]2Oc3ccc(Br)cc3C[C@H]2OC(=O)N[C@H]2CCCc3ccccc32)c1 | - | - | 0 | - | - | 0
CCCCC(Sc1ccc2nnc(-c3ccccn3)n2n1)C(=O)O (configuration not stated) | - | - | 0 | 0 | 0[0.0914 µM] | -
O=C(CN1C(=O)/C(=C2/SC(=S)N(CCS(=O)(=O)O)C2=O)c2ccccc21)Nc1cccc(C(F)(F)F)c1 | ? | 11µM | ? | 0 | 0 | -
O=C(C[n+]1cccc(Br)c1)c1ccc2ccccc2c1 | - | - | - | 0 | 0 | -
CCCCCCCN(C(=O)CCl)c1ccccc1C | 0 | 0 | 0 | 0 | 79µM | 0
CC(=O)N1CCc2cc(NC(=O)C3(C)CCN3CCc3ccccc3)ccc21 (configuration not stated) | - | 0 | - | - | - | -
NS(=O)(=O)c1ccc(CCNC(=O)CNCCc2ccc(C(F)(F)F)cc2)cc1 | 0 | 0 | 0 | 0 | 0 | 0
CCS(=O)(=O)c1ncc(Cl)c(C(=O)Nc2ccccc2)n1 | 0 | - | ? | 0 | 2.51µM | -
CC1(C)Cc2ccccc2C(/C(C#N)=N/O)=N1 | 0 | 0 | 0 | 0 | 0 | 0
COc1ccc(OC)c(C2CC(=O)N3CN(c4ccc(C)c(Cl)c4)CSC3=C2C#N)c1 (configuration not stated) | 0 | ? | 16µM | 0 | ? | 7.1µM
CCCCCCCCCCCC[n+]1ccc2ccccc2c1 | - | - | ? | - | - | 0
O=S1OCCN1c1ccccc1 (configuration not stated) | 0 | 34µM | 0 | 0 | 0 | 0
CC(C)(C)c1ccc(-c2nc(SCC(=O)Nc3ccc(Cl)cc3)[nH]c(=O)c2C#N)cc1 | 0 | - | 0 | 0 | 0 | -
CCC(CC)c1nnc(NC(=O)c2ccc3c(c2)OCO3)s1 | 0 | 27µM | 79µM | 0 | 0 | 45µM
CCOC(=O)c1c(N)sc2c1CCC(CC)C2 (configuration not stated) | 0 | ? | 0 | 0 | 0 | 0
O=C(Oc1ccccc1)N1CCC2(CC1)CN(c1ccncc1)C2 | - | - | 0 | - | - | 0
Cc1cc(=O)[nH]c(SCC(=O)Nc2nc3ccccc3s2)n1 | 0 | ? | ? | 0 | 0 | 79µM
COc1cccc(-n2c(N)c(-c3nc4ccccc4[nH]3)sc2=S)c1 | 0 | 26.7µM | 0 | 0 | 0 | ?

Bioassay records deposited in PubChem BioAssay by National Center for Advancing Translational Sciences (NCATS).
